# Laboratory results published in PubChem BioAssay (NCATS).
# Inconclusive results are not listed. A number with no mark means an inactive call. This is one part of the list. Entries that show only a call come without a potency. Active and inactive are the calls of the source. Calls follow the shape of the dose curve; as a rule, active = well fitted curve in the direction sought with a large enough effect; inconclusive = small, poorly fitted or top-dose-only effect, or another doubt; inactive = no such curve, though single readings can be large; an effect the other way counts as inactive or inconclusive.
# How the values were obtained:
# [1] = qHTS for Inhibitors of Plasmodium falciparum (DD2) proliferation (AID 504314);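 also: parasite DNA measured by SYBR Green fluorescence after red cell lysis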
# Outline: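 P. falciparum Dd2 is grown in erythrocytes with test compound for 72 h at 37C under 5% CO2. Growth is scored by SYBR Green I fluorescence after detergent lysis, relative to artemisinin (0.29 uM) and DMSO controls.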
# [2] = qHTS for Inhibitors of Plasmodium falciparum (GB4) proliferation (AID 504315); also: nearly all actives have a fitted effect of over 50% in size
# Outline: (§1)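 Parasite growth measured as SYBR Green DNA fluorescence (ex 485, em 535 nm) after overnight lysis following 72 h culture at 37 °C, 0.3% parasitemia, 2.5% hematocrit. Values normalized against DMSO and 0.29 uM artemisinin controls, with plate-stack correction.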
# [3] = qHTS for Inhibitors of Plasmodium falciparum (7G8) proliferation (AID 504316); also: series mostly up to about 6.7 µM; nearly all actives have a fitted effect of over 65% in size
# Outline: as §1
# [4] = qHTS for Inhibitors of Plasmodium falciparum (HB3) proliferation (AID 504318); also: nearly all actives have a fitted effect of over 60% in size
# Outline: as §1
# [5] = qHTS for Inhibitors of Plasmodium falciparum (CP250) proliferation (AID 504320)
# Outline: as §1
# [6] = molecular target: Rap guanine nucleotide exchange factor 3 (Homo sapiens) (UniProt O95398); assay: Confirmatory qHTS for agonist of cAMP-regulated guanine nucleotide exchange factor 3 (EPAC1) (AID 1645881);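 also: EPAC1 catalysed release of BODIPY-GDP from Rap1B seen as fluorescence loss; nearly all actives have a fitted effect of over 75% in size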
# Sequence of Rap guanine nucleotide exchange factor 3 (Homo sapiens) (O95398 whole entry, looked up): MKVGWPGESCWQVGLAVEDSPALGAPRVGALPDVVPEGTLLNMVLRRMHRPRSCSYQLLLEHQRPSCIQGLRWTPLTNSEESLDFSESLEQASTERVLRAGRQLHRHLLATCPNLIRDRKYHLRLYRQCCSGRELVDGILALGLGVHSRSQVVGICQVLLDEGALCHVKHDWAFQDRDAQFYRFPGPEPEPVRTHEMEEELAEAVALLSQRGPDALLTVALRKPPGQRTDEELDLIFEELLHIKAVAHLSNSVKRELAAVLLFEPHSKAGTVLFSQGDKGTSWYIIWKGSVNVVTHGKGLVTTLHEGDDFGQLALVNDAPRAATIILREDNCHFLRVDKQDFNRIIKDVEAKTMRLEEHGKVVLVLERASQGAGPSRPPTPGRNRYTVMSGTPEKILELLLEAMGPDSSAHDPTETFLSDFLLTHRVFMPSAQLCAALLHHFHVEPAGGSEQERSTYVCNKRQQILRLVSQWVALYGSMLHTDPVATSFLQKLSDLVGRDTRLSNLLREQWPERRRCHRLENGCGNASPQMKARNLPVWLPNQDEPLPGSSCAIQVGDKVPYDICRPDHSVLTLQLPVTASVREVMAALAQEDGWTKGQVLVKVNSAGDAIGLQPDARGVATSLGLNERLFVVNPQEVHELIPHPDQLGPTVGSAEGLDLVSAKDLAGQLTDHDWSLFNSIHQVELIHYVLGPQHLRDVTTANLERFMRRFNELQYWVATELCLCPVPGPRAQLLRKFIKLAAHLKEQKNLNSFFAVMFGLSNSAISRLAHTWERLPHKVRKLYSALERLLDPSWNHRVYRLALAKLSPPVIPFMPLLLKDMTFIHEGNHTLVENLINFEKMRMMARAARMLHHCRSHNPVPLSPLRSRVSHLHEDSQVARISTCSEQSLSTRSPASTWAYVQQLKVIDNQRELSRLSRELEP
# [7] = molecular target: Rap guanine nucleotide exchange factor 4 (Homo sapiens) (UniProt Q8WZA2); assay: Confirmatory qHTS for agonist of cAMP-regulated guanine nucleotide exchange factor 4 (EPAC2) (AID 1645884);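 also: nucleotide exchange releases bodipy-GDP from Rap1 and this lowers its fluorescence; nearly all actives have a fitted effect of over 65% in size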
# Sequence of Rap guanine nucleotide exchange factor 4 (Homo sapiens) (Q8WZA2 whole entry, looked up): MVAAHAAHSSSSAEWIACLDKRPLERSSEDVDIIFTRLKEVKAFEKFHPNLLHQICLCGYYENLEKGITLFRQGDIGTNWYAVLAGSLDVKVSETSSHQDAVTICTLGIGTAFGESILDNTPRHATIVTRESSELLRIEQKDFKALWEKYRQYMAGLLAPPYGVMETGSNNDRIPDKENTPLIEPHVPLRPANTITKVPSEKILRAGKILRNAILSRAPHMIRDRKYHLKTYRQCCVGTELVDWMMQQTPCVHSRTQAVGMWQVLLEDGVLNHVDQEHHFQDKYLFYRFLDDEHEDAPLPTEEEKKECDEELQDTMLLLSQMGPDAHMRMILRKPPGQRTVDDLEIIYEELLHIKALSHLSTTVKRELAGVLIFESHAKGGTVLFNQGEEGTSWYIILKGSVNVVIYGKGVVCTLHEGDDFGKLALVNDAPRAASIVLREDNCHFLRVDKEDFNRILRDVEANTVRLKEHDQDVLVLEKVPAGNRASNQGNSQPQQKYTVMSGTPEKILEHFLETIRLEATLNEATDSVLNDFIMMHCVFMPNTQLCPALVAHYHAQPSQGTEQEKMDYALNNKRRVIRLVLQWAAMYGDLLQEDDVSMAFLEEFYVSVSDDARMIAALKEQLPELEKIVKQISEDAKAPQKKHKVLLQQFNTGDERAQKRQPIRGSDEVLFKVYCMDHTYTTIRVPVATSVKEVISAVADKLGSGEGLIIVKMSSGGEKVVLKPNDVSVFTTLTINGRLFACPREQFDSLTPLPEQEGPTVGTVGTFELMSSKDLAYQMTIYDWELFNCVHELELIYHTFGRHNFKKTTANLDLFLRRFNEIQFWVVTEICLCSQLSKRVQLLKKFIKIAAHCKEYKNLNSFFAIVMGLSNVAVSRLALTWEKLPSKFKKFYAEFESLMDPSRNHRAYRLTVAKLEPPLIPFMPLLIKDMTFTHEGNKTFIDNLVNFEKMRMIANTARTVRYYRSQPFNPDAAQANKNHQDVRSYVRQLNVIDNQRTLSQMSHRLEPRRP
# [8] = molecular target: Rap guanine nucleotide exchange factor 4 (Homo sapiens) (UniProt Q8WZA2); assay: Confirmatory qHTS for antagonist of cAMP-regulated guanine nucleotide exchange factor 4 (EPAC2) (AID 1645885); also: nearly all actives have a fitted effect of over 25% in size
# [9] = molecular target: Rap guanine nucleotide exchange factor 3 (Homo sapiens) (UniProt O95398); assay: Counterscreen qHTS for antagonist of cAMP-regulated guanine nucleotide exchange factor 3 (EPAC1) (AID 1645888);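 also: fluorescence loss as bound BODIPY-GDP is released from Rap1B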
# Outline: (§2)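 Rap1B–BODIPY-GDP (250 nM) with 50 uM GDP; compounds pin-transferred to 9.74 nM–152 uM final (activator) or from 7.32 nM upwards (inhibitor). Fluorescence Ex/Em 480/540 nm read at 5 and 30 min, then after adding cAMP or buffer, at room temperature.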
# [10] = molecular target: Rap guanine nucleotide exchange factor 3 (Homo sapiens) (UniProt O95398); assay: Counterscreen qHTS for agonist of cAMP-regulated guanine nucleotide exchange factor 3 (EPAC1) (AID 1645889); also: nearly all actives have a fitted effect of over 40% in size
# Outline: as §2
# [11] = molecular target: DNA polymerase eta (Homo sapiens) (UniProt Q9Y253); assay: qHTS for Inhibitors of Polymerase Eta: Confirmatory Assay for Cherry-picked Compounds (AID 720502); details: Pol eta primer extension, TAMRA/BHQ fluorescence, 10 min; also: potency is read from the fitted curve at half-maximal effect
# Sequence of DNA polymerase eta (Homo sapiens) (Q9Y253 whole entry, looked up): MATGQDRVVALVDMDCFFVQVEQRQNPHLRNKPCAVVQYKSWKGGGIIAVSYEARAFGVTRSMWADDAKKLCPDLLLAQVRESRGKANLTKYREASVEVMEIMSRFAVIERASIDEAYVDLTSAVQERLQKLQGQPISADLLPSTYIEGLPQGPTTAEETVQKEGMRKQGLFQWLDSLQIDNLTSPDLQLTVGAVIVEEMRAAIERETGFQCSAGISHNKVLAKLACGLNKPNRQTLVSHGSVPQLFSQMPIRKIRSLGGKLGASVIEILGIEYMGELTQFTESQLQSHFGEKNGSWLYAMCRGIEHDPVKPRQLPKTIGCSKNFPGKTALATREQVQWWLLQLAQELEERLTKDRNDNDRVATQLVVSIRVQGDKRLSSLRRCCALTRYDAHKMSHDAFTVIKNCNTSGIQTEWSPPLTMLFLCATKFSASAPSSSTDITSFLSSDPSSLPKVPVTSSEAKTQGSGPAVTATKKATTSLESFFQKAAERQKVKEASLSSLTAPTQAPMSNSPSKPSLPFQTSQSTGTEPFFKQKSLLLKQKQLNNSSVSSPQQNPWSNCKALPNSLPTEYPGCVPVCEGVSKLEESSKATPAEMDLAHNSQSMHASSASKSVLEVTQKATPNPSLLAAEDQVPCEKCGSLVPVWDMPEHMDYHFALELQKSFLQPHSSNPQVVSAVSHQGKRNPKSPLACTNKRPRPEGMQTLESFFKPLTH
# Outline: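 Human Pol eta at 10 nM was preincubated with compound for 15 min at room temperature. Reaction was started with TAMRA/BHQ-2-labelled primer-template substrate (50 nM final), with fluorescence read at 0 and 10 min (ex 525, em 598 nm).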
# [12] = molecular target: ATPase family AAA domain-containing protein 5 (Homo sapiens) (UniProt Q96QE3); assay: qHTS screen for small molecules that inhibit ELG1-dependent DNA repair in human embryonic kidney (HEK293T) cells expressing luciferase-tagged ELG1: Hit Confirmation using MMS Stimulated ELG1 (AID 624249);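 also: cells co-treated with MMS at 10 µM final alongside compound; luminescence of ELG1-luciferase fusion read with Amplight reagent; series mostly up to about 46 µM; nearly all actives have a fitted effect of over 60% in size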
# Sequence of ATPase family AAA domain-containing protein 5 (Homo sapiens) (Q96QE3 whole entry, looked up, the tested form may be a part): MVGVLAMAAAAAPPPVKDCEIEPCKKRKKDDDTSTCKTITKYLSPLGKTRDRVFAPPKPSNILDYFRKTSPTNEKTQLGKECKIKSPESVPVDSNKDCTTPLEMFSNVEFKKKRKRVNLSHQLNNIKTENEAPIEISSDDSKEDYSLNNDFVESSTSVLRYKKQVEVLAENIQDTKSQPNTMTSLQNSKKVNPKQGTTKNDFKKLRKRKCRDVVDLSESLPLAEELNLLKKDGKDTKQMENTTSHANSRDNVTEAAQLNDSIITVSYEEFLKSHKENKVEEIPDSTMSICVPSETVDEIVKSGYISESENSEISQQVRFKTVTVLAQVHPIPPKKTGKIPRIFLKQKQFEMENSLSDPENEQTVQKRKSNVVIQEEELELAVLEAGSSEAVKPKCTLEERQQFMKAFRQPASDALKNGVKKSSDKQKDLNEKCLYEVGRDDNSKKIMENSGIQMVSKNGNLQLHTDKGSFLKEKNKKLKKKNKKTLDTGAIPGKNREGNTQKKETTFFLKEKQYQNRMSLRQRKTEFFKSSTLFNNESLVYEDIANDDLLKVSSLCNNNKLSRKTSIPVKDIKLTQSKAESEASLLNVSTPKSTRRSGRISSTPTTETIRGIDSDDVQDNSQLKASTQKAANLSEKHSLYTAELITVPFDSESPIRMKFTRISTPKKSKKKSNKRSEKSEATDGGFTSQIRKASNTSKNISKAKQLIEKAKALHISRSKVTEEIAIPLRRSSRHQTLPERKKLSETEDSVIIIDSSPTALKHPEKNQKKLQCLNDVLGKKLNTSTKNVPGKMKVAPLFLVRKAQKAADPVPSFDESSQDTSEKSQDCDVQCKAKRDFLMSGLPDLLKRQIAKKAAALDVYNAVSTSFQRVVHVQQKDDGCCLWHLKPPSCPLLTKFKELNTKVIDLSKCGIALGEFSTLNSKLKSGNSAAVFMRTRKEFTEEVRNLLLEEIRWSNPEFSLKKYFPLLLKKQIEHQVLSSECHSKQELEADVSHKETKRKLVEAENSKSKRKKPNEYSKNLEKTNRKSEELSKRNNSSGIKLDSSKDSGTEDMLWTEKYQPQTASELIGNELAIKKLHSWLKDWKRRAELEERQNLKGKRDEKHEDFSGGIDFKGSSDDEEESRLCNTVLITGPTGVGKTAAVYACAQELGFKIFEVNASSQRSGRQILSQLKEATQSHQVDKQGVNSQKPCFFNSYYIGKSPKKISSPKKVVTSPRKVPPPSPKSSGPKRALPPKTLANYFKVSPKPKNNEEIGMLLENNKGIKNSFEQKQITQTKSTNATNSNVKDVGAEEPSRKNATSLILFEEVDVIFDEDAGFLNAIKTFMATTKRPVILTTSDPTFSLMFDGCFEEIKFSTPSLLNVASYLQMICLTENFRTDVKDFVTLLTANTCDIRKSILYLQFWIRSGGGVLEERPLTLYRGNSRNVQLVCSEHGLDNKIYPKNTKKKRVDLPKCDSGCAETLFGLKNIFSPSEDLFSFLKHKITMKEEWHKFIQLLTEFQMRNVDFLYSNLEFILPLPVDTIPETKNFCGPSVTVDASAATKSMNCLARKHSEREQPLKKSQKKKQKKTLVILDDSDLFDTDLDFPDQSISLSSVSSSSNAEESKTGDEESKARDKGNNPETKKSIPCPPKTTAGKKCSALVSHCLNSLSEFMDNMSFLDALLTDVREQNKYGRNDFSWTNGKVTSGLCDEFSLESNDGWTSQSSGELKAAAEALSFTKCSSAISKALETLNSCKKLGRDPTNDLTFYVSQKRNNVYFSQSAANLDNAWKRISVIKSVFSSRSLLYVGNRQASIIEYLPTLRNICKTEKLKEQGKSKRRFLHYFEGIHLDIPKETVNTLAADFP
# Outline: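 Luminescence from luciferase-tagged ELG1 measured 16 h after pin-tool compound transfer into HEK293T cells stimulated with 10 µM MMS (final). Compounds lowering luciferase signal counted as inhibitors of ELG1 response.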
# [13] = qHTS screen for small molecules that inhibit ELG1-dependent DNA repair: Hit Confirmation with MMS Viability (AID 624251);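 also: viability read 16 h after compound addition; nearly all actives have a fitted effect of over 60% in size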
# Outline: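 HEK293T ELG1-luc, 2,000 cells/well; cpd pin-transferred ~5 h post-seeding; MMS 10 µM final; 16 h; CellTiter-Glo viability.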
# [14] = molecular target: Tyrosyl-DNA phosphodiesterase 1 (Homo sapiens) (UniProt Q9NUW8); assay: Confirmation Assay for Inhibitors of Tyrosyl-DNA Phosphodiesterase (TDP1) (AID 489007); details: recombinant human TDP1 enzymatic activity, dose-response; also: potency is read from the fitted curve at half-maximal effect; nearly all actives have a fitted effect of over 40% in size
# Sequence of Tyrosyl-DNA phosphodiesterase 1 (Homo sapiens) (Q9NUW8 whole entry, looked up): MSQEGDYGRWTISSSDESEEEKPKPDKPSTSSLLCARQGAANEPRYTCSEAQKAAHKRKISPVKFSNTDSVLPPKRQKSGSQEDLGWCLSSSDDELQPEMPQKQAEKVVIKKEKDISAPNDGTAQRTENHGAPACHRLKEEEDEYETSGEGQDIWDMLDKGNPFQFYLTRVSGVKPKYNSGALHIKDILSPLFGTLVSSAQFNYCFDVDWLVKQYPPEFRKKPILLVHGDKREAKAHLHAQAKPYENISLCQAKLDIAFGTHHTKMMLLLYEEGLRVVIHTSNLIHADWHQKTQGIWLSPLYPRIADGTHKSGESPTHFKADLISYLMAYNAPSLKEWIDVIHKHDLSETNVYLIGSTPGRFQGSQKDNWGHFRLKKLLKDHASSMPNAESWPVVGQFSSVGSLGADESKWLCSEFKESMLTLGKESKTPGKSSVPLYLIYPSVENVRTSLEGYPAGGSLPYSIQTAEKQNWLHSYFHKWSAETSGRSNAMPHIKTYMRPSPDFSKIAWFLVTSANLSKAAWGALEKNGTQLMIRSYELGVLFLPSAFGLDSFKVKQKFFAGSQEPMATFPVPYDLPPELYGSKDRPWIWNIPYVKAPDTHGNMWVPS
# Outline: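 Loss of AlphaScreen signal reports Tdp1 cleavage of a dual-labelled DNA substrate. Conditions: 1 nM E. coli-derived enzyme, 15 nM substrate, 15 min compound preincubation, 5 min reaction, 10 min bead incubation, all at room temperature.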
# [15] = molecular target: Lethal(3)malignant brain tumor-like protein 1 (Homo sapiens) (UniProt Q9Y468); assay: qHTS Assay for the Inhibitors of L3MBTL1: Hit Validation (AID 540279); details: L3MBTL1 methyl-lysine binding inhibition, biochemical qHTS; also: potency is read from the fitted curve at half-maximal effect; nearly all actives have a fitted effect of over 70% in size
# Outline: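 L3MBTL1 (50 nM final) preformed 30 min with biotinylated H3(1-15)K9me1 peptide (75 nM), then compound 30 min at room temperature. Streptavidin donor and nickel chelate acceptor AlphaScreen beads (10 ug/mL each final) added for 30 min before read.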
# [16] = qHTS Assay for the Inhibitors of L3MBTL1: Hit Validationin AlphaScreen Counterscreen (AID 602224)
# Outline: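 AlphaScreen signal was read after compounds, 1 nM biotin-His6 peptide and 10 ug/mL each of streptavidin donor and nickel acceptor beads incubated 30 min at room temperature in darkness, following a 15 min compound–peptide preincubation.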
compound,measurement,setting,value
COC(=O)C1=C(C)N(Cc2ccccc2)C(=O)N[C@H]1c1cccc(C(F)(F)F)c1,outcome,[1],inactive
same,outcome,[2],inactive
same,outcome,[3],inactive
same,outcome,[4],inactive
same,outcome,[5],inactive
same,Potency,[6],inactive
same,activation,[7],"7.76% [at 17.1 µM, percent relative to cAMP agonist control]"
same,Potency,[8],inactive
same,"activity change, negative = inhibition",[9],-21.1% [at 30.8 µM]
same,activation,[10],10.2% [at 30.8 µM]
O=C(Nc1nc(-c2cc(F)ccc2F)cs1)C1=COCCO1,Potency,[6],inactive
same,Potency,[7],inactive
same,Potency,[8],inactive
same,Potency,[9],inactive
same,Potency,[10],inactive
CCC(C)Cn1c(O)cc2nn(-c3nc4ccccc4s3)c(=O)c-2c1C (stereo not given),Potency,[11],75.7 µM (active)
same,Potency,[6],inactive
same,activation,[7],"-0.693% [at 17.1 µM, percent relative to cAMP agonist control]"
same,Potency,[8],inactive
same,"activity change, negative = inhibition",[9],-16.7% [at 30.8 µM]
COc1cc(N)c(Cl)cc1C(=O)OCC(=O)c1ccc2c(c1)NC(=O)CO2,Potency,[12],inactive
same,outcome,[13],inactive
same,Potency,[6],inactive
same,Potency,[7],inactive
same,Potency,[8],inactive
same,Potency,[9],inactive
same,Potency,[10],inactive
O=C(NNC(=O)c1cc2cc(Br)ccc2oc1=O)c1ccc(O)cc1O,Potency,[14],56.2 µM (active)
same,Potency,[6],inactive
same,Potency,[7],inactive
same,Potency,[8],inactive
same,Potency,[9],inactive
COc1ccc(C(=O)Nc2ccccc2-c2nnn(CC(N)=O)n2)cc1,Potency,[6],inactive
same,Potency,[7],inactive
same,Potency,[8],inactive
same,Potency,[9],inactive
same,Potency,[10],inactive
COc1ccc(NC(=O)CSc2nc3sc4c(c3c(=O)n2-c2ccc(OC)cc2)CCN(C)C4)cc1,Potency,[6],inactive
same,activation,[7],"-8.15% [at 17.1 µM, percent relative to cAMP agonist control]"
same,Potency,[8],inactive
same,"activity change, negative = inhibition",[9],-8.97% [at 30.8 µM]
same,activation,[10],31.5% [at 30.8 µM]
NS(=O)(=O)c1ccc(N=Nc2ccc(=O)[nH]c2O)cc1,Potency,[14],6.31 µM (active)
same,Potency,[6],inactive
same,activation,[7],"-0.407% [at 17.1 µM, percent relative to cAMP agonist control]"
same,Potency,[8],inactive
same,"activity change, negative = inhibition",[9],-5.26% [at 30.8 µM]
same,activation,[10],-0.888% [at 30.8 µM]
Cc1ccc(Cn2c(C)nc3c(c2=O)c2nc4ccccc4nc2n3Cc2ccco2)cc1,Potency,[15],23.8 µM (active)
same,outcome,[16],inactive
same,Potency,[6],inactive
same,Potency,[7],inactive
same,Potency,[8],inactive
same,Potency,[9],inactive
same,Potency,[10],inactive
CCN(CC)C(=O)CSc1nnc(-c2cccs2)n1Cc1ccco1,Potency,[6],inactive
same,Potency,[7],inactive
same,Potency,[8],inactive
same,Potency,[9],inactive
same,Potency,[10],inactive
